According to PubChem BioAssay (NCI):
About 79,000 compounds went through this panel and 15% of them were active in at least one assay; those are over-represented in the sample as a whole. Rule as the data show it: active = growth inhibition above about 70%; inactive = the rest.

Key:
[1] = NCI Yeast Anticancer Drug Screen. Data for the rad50 strain (AID 155);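 also: 0% = growth of vehicle-only cultures of the same strain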; conditions: S. cerevisiae rad50 strain growth inhibition; at 50.0 µM; active compounds read high
Method in brief: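 Yeast carrying a defined DNA repair defect were exposed to test compounds, and growth was compared with vehicle-treated controls to give percent inhibition.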

[2] = NCI Yeast Anticancer Drug Screen. Data for the mec2-1 strain (AID 157); conditions: S. cerevisiae mec2-1 strain, at 50.0 µM, active compounds read high
Method in brief: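 mec2-1 yeast strain, carrying an alteration in DNA damage repair or cell cycle control, was exposed to compounds; growth inhibition was measured relative to vehicle-treated controls.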

[3] = NCI Yeast Anticancer Drug Screen. Data for the sgs1 mgt1 strain (AID 161);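 also: 0% = growth of cultures given vehicle only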; conditions: S. cerevisiae sgs1 mgt1 strain, at 50.0 µM, active compounds read high
Method in brief: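 Percent growth inhibition was derived by comparing compound-exposed mutant yeast with vehicle-exposed cultures. The strain carries alterations in DNA damage repair.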

[4] = NCI Yeast Anticancer Drug Screen. Data for the cln2 rad14 strain (AID 165);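 also: 0% = growth equal to vehicle treated cultures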; conditions: S. cerevisiae cln2 rad14 strain, at 50.0 µM, active compounds read high
Method in brief: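 Yeast carrying cln2 and rad14 alterations (cell cycle control and DNA damage repair) were exposed to compounds. Growth inhibition was measured against vehicle-treated controls.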

[5] = NCI Yeast Anticancer Drug Screen. Data for the bub3 strain (AID 167); conditions: S. cerevisiae bub3 mutant strain, at 50.0 µM, active compounds read high
Method in brief: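 Compounds were applied to a genetically altered yeast strain carrying a cell-cycle control defect. Growth inhibition was scored against vehicle-treated controls.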

[6] = NCI Yeast Anticancer Drug Screen. Data for the mlh1 rad18 strain (AID 175); conditions: S. cerevisiae mlh1 rad18 strain growth inhibition; at 50.0 µM; active compounds read high
Method in brief: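 Growth inhibition of the yeast strain was measured after compound exposure and expressed relative to vehicle-treated controls. The strain carries defined defects in DNA damage repair.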

Measured: growth inhibition

COc1ccc(-n2cnc3[nH]ncc3c2=O)cc1
inactive: [1] 1.7% | [2] 0.75% | [3] 0.05% | [4] -0.85% | [5] 12.3% | [6] -2.95%

C/C(CCn1[nH]c(=O)ccc1=O)=N\NC(=O)C(=O)NN
inactive: [1] -4.75% | [2] -18.4% | [3] -6.55% | [4] 2.55% | [5] 1.55% | [6] -8.2%

CCCCCCCCCCCCCCCCCCNC(=O)Nc1ccccc1
inactive: [1] 3.1% | [2] 7.05% | [3] -2.75% | [4] -7.65% | [5] -4.05% | [6] 15.3%

N#CC(=NCCO)C1=C(O)c2ccccc2C1=O
inactive: [1] 6.1% | [2] -10.7% | [3] -16.3% | [4] -30.6% | [5] -48% | [6] -12.3%

Nc1nc2c(ncn2C2C=CC(CO)C2)c(=O)[nH]1 (stereo unspecified)
inactive: [1] 7.6% | [2] 12.5% | [3] 3.9% | [4] 10.4% | [5] -2.1% | [6] 4.25%

OCC(O)C(O)C(O)CN=Cc1ccccc1O (stereo unspecified)
inactive: [1] -7.45% | [2] -2.25% | [3] 10.4% | [4] -7.8% | [5] -1.15% | [6] 12.3%

COc1ccc2c(c1)C(=O)OCCC2
inactive: [1] 25.4% | [2] 17.5% | [3] -26.6% | [4] 10.3% | [5] -36.4% | [6] -9.95%

CC(=O)OCCn1c(=O)sc2ccccc21
inactive: [1] 3.1% | [2] 13.8% | [3] 3.2% | [4] -8.35% | [5] -10.7% | [6] -1.4%

N#CC(c1ccccc1)N(CCc1ccccc1)C(=O)c1ccccc1 (stereo unspecified)
inactive: [1] -3.7% | [2] 1.7% | [3] -23.4% | [4] -18.7% | [5] -27.8% | [6] -48.2%

CS(=O)(=O)OC1CCCSc2ccccc21 (stereo unspecified)
inactive: [1] 8.8% | [2] 2% | [3] -14.4% | [4] -8.2% | [5] 16.7% | [6] -25.4%

CCOC(=O)CCCCN(CC)CCCCC(=O)OCC
inactive: [1] 2.65% | [2] -1.5% | [3] 11.1% | [4] -2.25% | [5] 16.6% | [6] -19.6%

C=CCOc1cc2c(cc1Cc1ccc3c(c1)OCO3)OCO2
inactive: [1] -6.85% | [2] -7.75% | [3] -7.9% | [4] 9.25% | [5] 7.5% | [6] -3.05%

CCc1cccc(C)c1NC(=O)C(=O)CC(=O)CS(=O)(=O)c1ccc(C)cc1
inactive: [1] -13.4% | [2] -15.2% | [3] -6% | [4] -0.8% | [5] -8.8% | [6] 12.5%

Cc1cc([NH-])c([NH-])cc1C.[Cl][Pt+2][Cl]
inactive: [1] -2.85% | [2] -6.4% | [3] -0.15% | [4] -0.3% | [5] -6.4% | [6] -25.9%

O=C(COc1ccc(Cl)cc1Cl)Nc1c(Cl)cc(Cl)cc1Cl
inactive: [1] 6.7% | [2] 7.6% | [3] -6.45% | [4] 2% | [5] -4.8% | [6] 19.6%

O/N=C/c1cc2c(cc1Br)OCO2
inactive: [1] -4.2% | [2] -9.9% | [3] -18.9% | [4] -9.75% | [5] -16.9% | [6] -17.6%

CC1(C)CN(CCO)C(C)(C)CN1
inactive: [1] 30.6% | [2] 16.3% | [3] 14.9% | [4] 15.8% | [5] -19.8% | [6] 2.5%

COC(=O)CCNC(=O)OCc1ccccc1
inactive: [1] 14.6% | [2] 30% | [3] -16.7% | [4] 26.6% | [5] -49.6% | [6] -75%

COc1c(C)c(C)c(Br)c(C)c1C
inactive: [1] 6.35% | [2] 7.65% | [3] 6.7% | [4] 15.6% | [5] 0.55% | [6] 12.2%

O=C(c1ccccc1)C(Br)C(Br)c1ccc([N+](=O)[O-])cc1 (stereo unspecified)
inactive: [1] 14.7% | [2] 39.9% | [3] 31.4% | [4] 24.2% | [5] -1.9% | [6] 21.6%

CN(C)C=NCc1ccc2c(c1)OCO2
inactive: [1] 2.05% | [2] -24% | [3] -13.2% | [4] 2.7% | [5] 1.5% | [6] -17%

O=C1CN(Cc2ccccc2)CCO1
inactive: [1] 4.95% | [2] -4.3% | [3] -3.55% | [4] 0.9% | [5] 10.5% | [6] 1.4%

CCN(CC)C(=N)N
inactive: [1] -11.6% | [2] -1.55% | [3] -27.2% | [4] -34.2% | [5] -22% | [6] -14.4%

CP(=O)(c1ccccc1)c1ccccc1OCCCOCCCOc1ccccc1P(C)(=O)c1ccccc1 (stereo unspecified)
inactive: [1] -4.8% | [2] 3.4% | [3] 0.45% | [4] 8.1% | [5] -3.55% | [6] -10.6%

CCCCN(C(=O)N(CC)CC)[Si](C)(C)C
inactive: [1] -17.6% | [2] -41.7% | [3] -12.4% | [4] 14% | [5] -14.7% | [6] -25.3%

CCCCn1cnnc1NS(=O)(=O)c1cc(C)c(Cl)cc1SCC(=O)O
inactive: [1] -20.5% | [2] -5.25% | [3] 6.15% | [4] 0.4% | [5] -13.8% | [6] -5.5%

CCCc1cc(C(=O)OC/C(C)=N/O)c2ccccc2n1
inactive: [1] -8.15% | [2] 0.7% | [3] 11.3% | [4] -7.75% | [5] 24.6% | [6] 9.4%

C=CCOC(=O)C(CC=C)C(C)=O (stereo unspecified)
inactive: [1] 3.3% | [2] -21.9% | [3] -17.1% | [4] -5.05% | [5] -19.8% | [6] -11.4%

O=C1CCC(=O)c2cc(Br)ccc2N1
inactive: [1] 25.8% | [2] 11.8% | [3] 2.85% | [4] 13% | [5] 46.2% | [6] 23.1%

CCOC(=O)C(CCCOC1CCCCO1)(C(=O)CC)c1ccccc1 (stereo unspecified) (tested in a mixture with another compound)
inactive: [1] 25.4% | [2] -7.05% | [3] -6.25% | [4] 2.3% | [5] 1.9% | [6] -3.05%

CC1=CC(=C(c2cc(C)c(O)c(C(=O)O)c2)c2cc(C)c(O)c(C(=O)O)c2)C=C(C(=O)O)C1=O
inactive: [1] -2.3% | [2] -28.1% | [3] -8.5% | [4] 2.3% | [5] 8.8% | [6] 7.3%

O=c1[nH][nH]c(=O)c2[nH]cnc12
inactive: [1] -11.9% | [2] -8.2% | [3] 29.1% | [4] -62.6% | [5] -6.3% | [6] -10%

Oc1c(Cl)c(Cl)c(O)c2ccccc12
inactive: [1] -3.7% | [2] -0.95% | [3] 7.15% | [4] 44.2% | [5] 8.1% | [6] -52.9%

Cc1c(C)c(CN)c(C)c(C)c1CN
inactive: [1] -30.5% | [2] -47% | [3] -16.6% | [4] -24.2% | [5] -43.4% | [6] -31.7%

CCCCC(C(=O)O)C(=O)O
inactive: [1] -15.3% | [2] -13.4% | [3] -21.8% | [4] 1.1% | [5] -2.05% | [6] -18.4%

Cc1c(COC(=O)NC(C)C)c(COC(=O)NC(C)C)c(-c2ccccc2)n1-c1ccccc1
inactive: [1] -16% | [2] -1.95% | [3] 13.8% | [4] -8.1% | [5] -14.1% | [6] 64.2%

C1CSCCSCCSCCS1
inactive: [1] -1.15% | [2] -2.55% | [3] -0.85% | [4] -12.4% | [5] -0.4% | [6] -11.9%

OC1CCOc2ccccc21 (stereo unspecified)
inactive: [1] -29.8% | [2] 10.1% | [3] -11.1% | [4] 10.2% | [5] -14.8% | [6] -6.3%

O=C(c1ccc(CSc2ccc(Cl)cc2)o1)N1CCOCC1
inactive: [1] 23.9% | [2] 12% | [3] 45.5% | [4] 24.2% | [5] 32.6% | [6] 26.6%

CCC(CC)c1ccc2ccccc2c1
inactive: [1] -22.2% | [2] 1% | [3] -11.6% | [4] -19.6% | [5] -6.55% | [6] -11.4%

O=C1c2ccccc2C(=O)c2cc(C[n+]3ccccc3C3OCCO3)ccc21
inactive: [1] 19% | [2] 7.2% | [3] 42.2% | [4] 15.8% | [5] -0.8% | [6] 2.55%
